Experimental data published in PubChem BioAssay (NCI).
This is part of a sample that, as a whole, favours compounds with a hit. Of some 83,000 tested, about 20% had one in any assay.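 Growth was measured after 48 h exposure to one concentration of compound in 96-well plates. Values under 10 count as active.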 Active and inactive are the calls of the source.

Legend:
Assay in all cases: NCI-60 one-dose screen, 48 h (100 = growth as untreated, 0 = no growth, -100 = all killed)
Conditions in all cases: 10 µM unless noted
HCT-15 colon = system: HCT-15 colon
HT29 colon = system: HT29 colon
SNB-75 CNS = system: SNB-75 CNS
SNB-19 CNS = system: SNB-19 CNS
U251 CNS = system: U251 CNS
PC-3 prostate = system: PC-3 prostate
SK-MEL-5 melanoma = system: SK-MEL-5 melanoma
UACC-62 melanoma = system: UACC-62 melanoma
LOX IMVI melanoma = system: LOX IMVI melanoma
SK-MEL-28 melanoma = system: SK-MEL-28 melanoma

Measured: growth

C[C@@H](NC(=O)[C@@H](CC(=O)N1CCC(N2CCCCC2)CC1)N1C(=O)[C@@H](N2C(=O)OC[C@@H]2c2ccccc2)[C@H]1/C=C/c1cccc(Cl)c1)c1ccccc1
active: HT29 colon 1.92% | SK-MEL-5 melanoma -89% | LOX IMVI melanoma -43.2% | SK-MEL-28 melanoma -29.4%
inactive: HCT-15 colon 32.8% | SNB-75 CNS 70.8% | SNB-19 CNS 82.2% | U251 CNS 55.2% | PC-3 prostate 56.1% | UACC-62 melanoma 89.5%

CC[C@@](C)(NC(=O)[C@H](C)NC(=O)CCNC(=O)C(C)(C)NC(=O)[C@H](C)NC(=O)[C@@H]1CCCN1C(=O)[C@@](C)(CC)NC(=O)[C@H](Cc1ccccc1)NC(=O)C1CCCN1C(=O)C(C)(C)NC(=O)C1CCCN1C(=O)C(C)(C)NC(C)=O)C(=O)NCCC(=O)N[C@@H](CC(C)C)C(=O)NC(C)(C)C(=O)NCCC(=O)N[C@@H](CC(C)C)C(=O)NC(C)(C)C(=O)NC(C)(C)C(=O)N[C@@H](CC(C)C)C(=O)NCCC(=O)NCO (stereo not given in full)
active: HCT-15 colon -99.4% | HT29 colon -70.8% | SNB-75 CNS -96.4% | SNB-19 CNS -87.2% | U251 CNS -99.1% | PC-3 prostate -94.6% | SK-MEL-5 melanoma -100% | UACC-62 melanoma -75.3% | LOX IMVI melanoma -100% | SK-MEL-28 melanoma -84.1%

COCCCNc1nc(NC(=O)c2cc(Br)cc(C(F)(F)F)c2)cc(-c2cccnc2)n1
inactive: HCT-15 colon 85.9% | HT29 colon 83.7% | SNB-75 CNS 115% | SNB-19 CNS 95.9% | U251 CNS 85.9% | PC-3 prostate 70.6% | SK-MEL-5 melanoma 70.6% | UACC-62 melanoma 90.5% | LOX IMVI melanoma 104% | SK-MEL-28 melanoma 98.6%

CCCCCN(CCCCC)CCCCCCCCN1CCCc2ccccc21
inactive: HCT-15 colon 89.7% | HT29 colon 25.6% | SNB-75 CNS 76.6% | SNB-19 CNS 102% | U251 CNS 101% | PC-3 prostate 79.5% | SK-MEL-5 melanoma 100% | UACC-62 melanoma 101% | LOX IMVI melanoma 61.4% | SK-MEL-28 melanoma 105%

N#C/C(C(=O)c1ccccc1)=C1/C(=O)Nc2ccc(Br)cc21
inactive: HCT-15 colon 107% | HT29 colon 113% | SNB-75 CNS 70.5% | SNB-19 CNS 98.6% | U251 CNS 106% | PC-3 prostate 96.4% | SK-MEL-5 melanoma 95.5% | UACC-62 melanoma 92.5% | LOX IMVI melanoma 103% | SK-MEL-28 melanoma 105%

NC(=O)c1c(NC(=O)COC(=O)Cc2ccccc2F)sc2c1CCC2
inactive: HCT-15 colon 104% | HT29 colon 117% | SNB-75 CNS 106% | SNB-19 CNS 86.6% | U251 CNS 101% | PC-3 prostate 100% | SK-MEL-5 melanoma 91.1% | UACC-62 melanoma 97% | LOX IMVI melanoma 110% | SK-MEL-28 melanoma 97.2%

C=C(C)[C@@H]1CC[C@]2(C(N)=O)CC[C@]3(C)[C@H](CC[C@@H]4[C@@]5(C)C/C(=C/c6cccnc6)[C@H](O)C(C)(C)[C@@H]5CC[C@]43C)[C@@H]12
active: HT29 colon -20.5% [100 µM] | SK-MEL-5 melanoma -78.1% [100 µM] | LOX IMVI melanoma -35.9% [100 µM]
inactive: HCT-15 colon 18.7% [100 µM] | SNB-75 CNS 47.1% [100 µM] | SNB-19 CNS 39% [100 µM] | U251 CNS 24.6% [100 µM] | PC-3 prostate 21.1% [100 µM] | UACC-62 melanoma 24.8% [100 µM] | SK-MEL-28 melanoma 26.5% [100 µM]

C=C(C)[C@@H]1CC[C@]2(C(N)=O)CC[C@]3(C)[C@H](CC[C@@H]4[C@@]5(C)C/C(=C/c6cccnc6)C(=O)C(C)(C)[C@@H]5CC[C@]43C)[C@@H]12
active: HT29 colon -45.3% [100 µM] | U251 CNS 9.19% [100 µM] | SK-MEL-5 melanoma -61.9% [100 µM] | UACC-62 melanoma -1.04% [100 µM] | LOX IMVI melanoma -41.5% [100 µM] | SK-MEL-28 melanoma -8.42% [100 µM]
inactive: HCT-15 colon 14.9% [100 µM] | SNB-75 CNS 40.6% [100 µM] | SNB-19 CNS 27.8% [100 µM] | PC-3 prostate 11.7% [100 µM]

Cc1ccc(Cn2c(O)c(N=NC(=O)c3ccc(S(N)(=O)=O)cc3)c3ccccc32)cc1
inactive: HCT-15 colon 106% | HT29 colon 111% | SNB-75 CNS 92.4% | SNB-19 CNS 100% | U251 CNS 97.8% | PC-3 prostate 94.5% | SK-MEL-5 melanoma 98.5% | UACC-62 melanoma 86.7% | LOX IMVI melanoma 103% | SK-MEL-28 melanoma 106%

Fc1cc2[nH]ncc2c2c3c(c(-c4cn[nH]c4)nc12)CCCC3
inactive: HT29 colon 11%
active: HCT-15 colon 4.51% | SNB-75 CNS 3.38% | SNB-19 CNS 8.75% | U251 CNS -1.45% | PC-3 prostate 7.08% | SK-MEL-5 melanoma -69.4% | UACC-62 melanoma -48% | LOX IMVI melanoma 0.769% | SK-MEL-28 melanoma 2.87%

C=CCCC1(C)NC(=O)NC1=O (stereo not given)
inactive: HCT-15 colon 105% | HT29 colon 93.2% | SNB-75 CNS 89.3% | SNB-19 CNS 99.6% | U251 CNS 103% | PC-3 prostate 86.5% | SK-MEL-5 melanoma 104% | UACC-62 melanoma 99.2% | LOX IMVI melanoma 93.7% | SK-MEL-28 melanoma 106%

COC(=O)c1cc(O)c2c(c1C(=O)OC)C[C@H]1[C@@H]3CC=C4C[C@@H](O)CC[C@]4(C)[C@H]3CC[C@]21C
inactive: HCT-15 colon 24.6% | HT29 colon 16.2% | SNB-75 CNS 62.2% | SNB-19 CNS 66.9% | U251 CNS 37.5% | PC-3 prostate 41.3% | UACC-62 melanoma 40.9% | SK-MEL-28 melanoma 46.3%
active: SK-MEL-5 melanoma 1.59% | LOX IMVI melanoma 9.77%

COc1cc(-c2nc(SCCC(C)C)nc(Nc3ccccc3)c2C#N)cc(OC)c1OC
inactive: HCT-15 colon 96.8% | HT29 colon 82.3% | SNB-75 CNS 66.8% | SNB-19 CNS 99.4% | U251 CNS 85% | PC-3 prostate 83.8% | SK-MEL-5 melanoma 97.3% | UACC-62 melanoma 71.8% | LOX IMVI melanoma 99.4% | SK-MEL-28 melanoma 103%

CNc1cc(C(=O)O)nc(NC)n1
inactive: HCT-15 colon 96.4% | HT29 colon 104% | SNB-75 CNS 90.9% | SNB-19 CNS 92.5% | U251 CNS 99.8% | PC-3 prostate 94.9% | SK-MEL-5 melanoma 96.7% | UACC-62 melanoma 97.8% | LOX IMVI melanoma 99.8% | SK-MEL-28 melanoma 92.7%

CCOC(=O)c1nn(C2CCCCO2)c2ccc(NC(=O)CN3CCOCC3)cc12 (stereo not given)
inactive: HCT-15 colon 106% | HT29 colon 116% | SNB-75 CNS 80.7% | SNB-19 CNS 98.8% | U251 CNS 97.9% | PC-3 prostate 107% | SK-MEL-5 melanoma 102% | UACC-62 melanoma 102% | LOX IMVI melanoma 98.2% | SK-MEL-28 melanoma 109%

O=C(N=c1n(-c2ccccc2)nc2n1CCN2C1=NCCN1)c1ccc(Cl)cc1
inactive: HCT-15 colon 82.5% | HT29 colon 67.5% | SNB-75 CNS 66.3% | SNB-19 CNS 91.9% | U251 CNS 80.8% | PC-3 prostate 72.7% | SK-MEL-5 melanoma 65.6% | UACC-62 melanoma 64.1% | LOX IMVI melanoma 61.2% | SK-MEL-28 melanoma 81.3%

CC1(C)OC2[C@@H](CNC(=O)NC(=O)NC(=O)CI)O[C@@H](n3cnc4c(NC(=O)Nc5ccccc5)ncnc43)[C@H]2O1 (stereo not given in full)
active: HT29 colon 9.35% | LOX IMVI melanoma -79.4%
inactive: HCT-15 colon 17.2% | SNB-75 CNS 80.5% | SNB-19 CNS 94.6% | U251 CNS 95.5% | PC-3 prostate 68.3% | SK-MEL-5 melanoma 103% | UACC-62 melanoma 93.8% | SK-MEL-28 melanoma 97.8%

CCCSc1nc(N)nc2nc[nH]c12
inactive: HCT-15 colon 104% | HT29 colon 112% | SNB-75 CNS 108% | SNB-19 CNS 102% | U251 CNS 107% | PC-3 prostate 99.4% | SK-MEL-5 melanoma 101% | UACC-62 melanoma 87.6% | LOX IMVI melanoma 99.3% | SK-MEL-28 melanoma 126%

NNC(=O)c1ccc(C(=O)NN)cc1
inactive: HCT-15 colon 112% | HT29 colon 97.9% | SNB-75 CNS 113% | SNB-19 CNS 103% | U251 CNS 93.2% | PC-3 prostate 114% | SK-MEL-5 melanoma 108% | UACC-62 melanoma 97.6% | LOX IMVI melanoma 102% | SK-MEL-28 melanoma 114%

O=C(Nc1ccc(Cl)c(C(F)(F)F)c1)Nc1ccc(-c2cccnc2)cc1N1CCC(CO)CC1
inactive: HCT-15 colon 14.8% | SNB-75 CNS 85.4% | SNB-19 CNS 29.1% | U251 CNS 21% | PC-3 prostate 12.4% | SK-MEL-5 melanoma 11.3% | UACC-62 melanoma 37% | LOX IMVI melanoma 26.6% | SK-MEL-28 melanoma 32.3%
active: HT29 colon 9.16%

Cc1cccc(C[C@H](NC(=O)Nc2ccc(Cl)cc2F)C(=O)N[C@@H]2C(=O)N3C[C@H](OC(=O)CCN(C)C)C[C@H]3C(=O)N3CCCC[C@H]3C(=O)N[C@@H](C)C(=O)N3C[C@H](C)C[C@H]3C(=O)O[C@H]2C)c1
active: HT29 colon 5.77% | SK-MEL-5 melanoma 6.65%
inactive: HCT-15 colon 64.8% | SNB-75 CNS 13.5% | SNB-19 CNS 21.3% | U251 CNS 22.9% | PC-3 prostate 16.7% | UACC-62 melanoma 13.4% | LOX IMVI melanoma 23.9% | SK-MEL-28 melanoma 25.8%

O=C(CSc1nccc(Nc2ccc(S(=O)(=O)Nc3ccccn3)cc2)n1)c1ccc(Cl)cc1
inactive: HCT-15 colon 99.9% | HT29 colon 107% | SNB-75 CNS 101% | SNB-19 CNS 97.1% | U251 CNS 93.9% | PC-3 prostate 84.3% | SK-MEL-5 melanoma 70.8% | UACC-62 melanoma 82.4% | LOX IMVI melanoma 87.6% | SK-MEL-28 melanoma 118%
